# Laboratory results as given in PubChem BioAssay (NCI).
# Compounds without any hit were thinned out: in the full panel of roughly 83,000, 20% have a hit.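 Plates (96-well) were seeded with cells, treated with compound at one concentration, and incubated for 48 hours before percent growth was determined.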 Values without a mark were called inactive. Activity calls are given as the source filed them. How the source made its calls: active means growth percent below 10; inactive means the rest.
# Columns and labels:
# Assay in all cases: NCI-60 one-dose screen, 48 h (100 = growth as untreated, 0 = no growth, -100 = all killed)
# Conditions in all cases: 10 µM unless noted
# SR leukemia = system: SR leukemia
# OVCAR-8 ovarian = system: OVCAR-8 ovarian
# OVCAR-5 ovarian = system: OVCAR-5 ovarian
# OVCAR-4 ovarian = system: OVCAR-4 ovarian
# SK-OV-3 ovarian = system: SK-OV-3 ovarian
# IGROV1 ovarian = system: IGROV1 ovarian
# OVCAR-3 ovarian = system: OVCAR-3 ovarian
# HS 578T breast = system: HS 578T breast
# NCI/ADR-RES ovarian = system: NCI/ADR-RES ovarian
# T-47D breast = system: T-47D breast
# BT-549 breast = system: BT-549 breast
# SW-620 colon = system: SW-620 colon
# MCF7 breast = system: MCF7 breast
# HCC-2998 colon = system: HCC-2998 colon
# KM12 colon = system: KM12 colon
# MDA-MB-435 melanoma = system: MDA-MB-435 melanoma
# HCT-116 colon = system: HCT-116 colon
# RPMI-8226 leukemia = system: RPMI-8226 leukemia
Structure (SMILES),growth (SR leukemia),growth (OVCAR-8 ovarian),growth (OVCAR-5 ovarian),growth (OVCAR-4 ovarian),growth (SK-OV-3 ovarian),growth (IGROV1 ovarian),growth (OVCAR-3 ovarian),growth (HS 578T breast),growth (NCI/ADR-RES ovarian),growth (T-47D breast),growth (BT-549 breast),growth (SW-620 colon),growth (MCF7 breast),growth (HCC-2998 colon),growth (KM12 colon),growth (MDA-MB-435 melanoma),growth (HCT-116 colon),growth (RPMI-8226 leukemia)
COc1ccc(Oc2ccc(C3CC(c4cc(OC)c(OC)c(OC)c4)=NN3C(C)=O)cc2)cc1 (configuration not stated),35.7%,30.3%,50.2%,18%,50.9%,19.7%,25.1%,51.3%,19.8%,9.08% (active),45.5%,46.9%,10.1%,42.2%,27.5%,,,
O=C(Nc1ccc(-c2nc(-c3cccc(O)c3)c(-c3ccnc(Br)c3)[nH]2)cc1)c1ccccc1,-15.2% (active),24.3%,57.7%,,-5.97% (active),25.6%,31.6%,-24.1% (active),57.6%,-6.8% (active),40.6%,10.5%,0.42% (active),26.3%,12.9%,,,
Cc1cc(Cl)cc(NS(=O)(=O)c2ccc(-c3cnc(C4CC4)o3)cc2)c1,27.1%,38.7%,,66.2%,72.8%,33.2%,-24.3% (active),35.6%,10.1%,36.1%,48%,28%,24.9%,19.8%,15.4%,-23.8% (active),18.4%,
CCNCc1c(-c2cccc(OC(F)(F)F)c2)[nH]c2ccc(N3CCCC3)cc2c1=O,9.06% (active),22.5%,24.5%,49.8%,34.2%,22.6%,-6.81% (active),8.12% (active),9.42% (active),28.9%,50.6%,16.8%,11.4%,-27.7% (active),14.8%,,11.2%,
CC(=O)Nc1ccc(NC(=O)Nc2cccc(-c3nc(-c4ccc(NC(=O)c5cccs5)cc4Cl)no3)c2)cc1C(F)(F)F,-7.39% (active),-15.8% (active),-37.9% (active),-94.5% (active),-66% (active),-57.6% (active),-63.4% (active),-28.3% (active),55.5%,-59.4% (active),-26.7% (active),-51.3% (active),-58.1% (active),,-50.1% (active),,-22.2% (active),
O=S(=O)(Nc1ccc(I)c(Cl)c1)c1ccc(-c2cnc(C3CC3)o2)cc1,27.9%,38.9%,45.2%,56.8%,50.2%,36.3%,-9.98% (active),17.9%,14.6%,26.9%,57.1%,15.3%,17%,59.1%,32%,,26.6%,
CCOC(=O)C1=C(C)Nc2nc3ccccc3n2C1c1cccc(Br)c1 (configuration not stated),25.4%,96%,97.1%,,93.6%,77.4%,40.3%,79.1%,59%,88.1%,76.9%,68.2%,38.3%,93.1%,65.6%,7.44% (active),81.4%,
Cc1ccc(Nc2ncnc3c2c(C)nn3-c2ccc([N+](=O)[O-])cc2)cc1,68.6%,72.6%,101%,46%,71.7%,,46.3%,68.6%,80.4%,78.8%,92.5%,65.5%,83%,97.4%,81.2%,95.7%,58.9%,
CC(=O)Nc1cccc(-n2cnc3cc(-c4ccc(O)cc4)ccc32)c1,,28.8%,66.7%,66.4%,32.9%,41.1%,,-17.1% (active),18.5%,27.7%,49.2%,19.4%,31.4%,79.6%,20.6%,-17.7% (active),20.8%,20.3%
C=CCn1c(SCC(=O)Nc2cccc(C(=O)/C=C/c3ccc(C)cc3)c2)nc2ccccc2c1=O,,82.1%,101%,84.9%,113%,95.8%,,101%,84.5%,67.3%,122%,67.5%,26.5%,87.2%,74.5%,68.6%,13.7%,27.1%
COC(=O)c1nc(-c2ccc(C)cc2)oc1S(=O)(=O)N1CCN(c2oc(-c3ccccc3)nc2C#N)CC1,,102%,108%,106%,119%,106%,,108%,103%,111%,99.7%,99.5%,80.6%,113%,,102%,92.8%,97.7%
COCCOc1ccc(-c2csc(NC(=O)CN3CCN(CCO)CC3)n2)cc1NS(=O)(=O)c1cccc2c(N(C)C)cccc12,,81.2%,94.2%,96%,92.9%,82.9%,,70.1%,97.2%,84.5%,96.1%,93.4%,93.6%,91.3%,97.4%,83%,10.8%,54.6%
COc1ccc2c(c1)oc1c3[nH]c4ccccc4c3c3c(c21)C(=O)N(O)C3=O,,48.4%,110%,77.9%,39.1%,41.2%,,77.9%,59.6%,10.8%,40.9%,34.3%,15.7%,84.7%,48%,53.2%,21.5%,28%
Cc1occc1-c1nc2s/c(=C\c3cn(-c4ccccc4)nc3-c3ccccc3)c(=O)n2n1,,101%,99.5%,97%,113%,-96.2% (active),,105%,97.9%,95.2%,97.7%,97.5%,91.9%,101%,102%,98.9%,98.7%,99.1%
COc1cnc2c(c1)C(=O)c1c-2n(CCCNCC2CC2)c(=O)c2cc(F)ccc12,,-61.6% (active),-6.47% (active),-4.75% (active),-38% (active),10.3%,,26.1%,5.01% (active),-21.2% (active),-0.964% (active),-29.6% (active),-8.09% (active),,,10%,-79.7% (active),-38.5% (active)
C=CCn1c(SCC(=O)Nc2cccc(C(=O)/C=C/c3ccc(OC)c(OC)c3)c2)nc2ccccc2c1=O,,89.5%,96.1%,87.6%,108%,90.5%,,88.9%,91.8%,79.9%,97.7%,74.4%,45.4%,100%,91.8%,101%,55.6%,38.7%
COc1cc2c3c(n(CCCN4CCCCC4)c(=O)c2cc1OC)-c1cc2c(cc1C3=O)OCO2,,-63.6% (active),-96.1% (active),-74.1% (active),46%,-68.7% (active),,-51.2% (active),-62% (active),-64.6% (active),-59.7% (active),-92.5% (active),-75.5% (active),-86.8% (active),-85.4% (active),-81.4% (active),-71.9% (active),-47.3% (active)
COc1cc2c3c(n(CCCN4CCCC4)c(=O)c2cc1OC)-c1cc2c(cc1C3=O)OCO2,,-65.3% (active),-73.1% (active),-59.2% (active),53.7%,-70.9% (active),,88.6%,-39.6% (active),78.3%,82.3%,-63.1% (active),-71.7% (active),42.2%,-23.4% (active),-12.5% (active),-84% (active),-41.2% (active)
Clc1ccccc1/C=C/c1nn2c(-c3ccncc3)nnc2s1,,103%,109%,103%,121%,102%,,97.7%,106%,95%,107%,108%,66.4%,101%,110%,103%,96.5%,101%
